The text below walks through data of PubChem BioAssay (Tox21).

Assay [1] can be described thus: qHTS assay for small molecule agonists of the p53 signaling pathway (AID 651631; calls by dose curve; also: % is scaled to controls: 0 for no effect and ±100 for the full control effect; nearly all actives have a fitted effect of over 15% in size). An outline of the steps: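 Beta-lactamase reporter activity under p53 response elements was quantified in HCT-116 cells by FRET fluorescence, following 16 h incubation with test compounds at 37 °C and 2 h substrate development at room temperature.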
The nature of assay [2]: qHTS assay for small molecules that induce genotoxicity in human embryonic kidney cells expressing luciferase-tagged ATAD5 (AID 651632). Also: % is scaled to controls: 0 for no effect and ±100 for the full control effect; nearly all actives have a fitted effect of over 15% in size. An outline of the steps: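 Concentration-response screen for ATAD5 upregulation in HEK293T luciferase reporter cells; 16 hr treatment at 37C, then luminescence after 30 min with Amplite at room temperature.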
The nature of assay [3]: qHTS assay for small molecule agonists of the p53 signaling pathway - cell viability (AID 651633; calls by dose curve;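 also: p53RE-bla HCT reporter cells with a stable beta-lactamase p53 reporter; % is scaled to controls: 0 for no effect and ±100 for the full control effect; nearly all actives have a fitted effect of over 30% in size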). An outline of the steps: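 Viability counter-read: CellTiter-Glo luminescence (30 min, room temperature) in the same p53RE-bla plates. These plates had been exposed to compounds for 16 h at 37 C.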
On the technique in general: qHTS replaces the single test concentration by a dilution series.

Assay [4] in a line: qHTS assay for small molecules that induce genotoxicity in human embryonic kidney cells expressing luciferase-tagged ATAD5 - cell viability (AID 651634; calls by dose curve; also: % is scaled to controls: 0 for no effect and ±100 for the full control effect; nearly all actives have a fitted effect of over 25% in size). An outline of the steps:
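15.5 hr compound or vehicle exposure of HEK293T cells expressing luciferase-tagged ATAD5 at 37C; live-cell protease activity is read by fluorescence after 30 min of CellTiter-Fluor.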

Assay [5] in a line: qHTS assay for small molecule disruptors of the mitochondrial membrane potential - cell viability (AID 720634; calls by dose curve;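 also: human HepG2 liver cancer cells; % is scaled to controls: 0 for no effect and ±100 for the full control effect; nearly all actives have a fitted effect of over 20% in size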). Put shortly:
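In this qHTS format, HepG2 cells plated overnight were pinned with compound, incubated 1 hr, and assayed for ATP luminescence with CellTiter-Glo after m-MPI dye addition.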

Assay [6] is described as follows: qHTS assay to test for compound auto fluorescence at 590 nm (red) in HepG2 cells (AID 720674). Also: % is scaled to controls: 0 for no effect and ±100 for the full control effect. Put shortly: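 Red autofluorescence (Ex/Em 540/590 nm, Rose Bengal sodium equivalents) was measured in HepG2 cells, 2,000 per well in MEM plus 10% FBS, plated overnight at 37 C. Readings were taken 1 hr after adding 23 nL compound or DMSO, at 37 C and 5% CO2.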
The nature of assay [7]: qHTS assay to test for compound auto fluorescence at 535 nm (green) in HepG2 cells (AID 720675). Also: % is scaled to controls: 0 for no effect and ±100 for the full control effect.
A short description of assay [8]: qHTS assay to test for compound auto fluorescence at 460 nm (blue) in HEK293 cells (AID 720678). Also: % is scaled to controls: 0 for no effect and ±100 for the full control effect. An outline of the steps: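 HEK293, 2,000 cells/well, 10% dialyzed FBS; attach 4-5 hr 37C; pin compound or DMSO; o/n 37C/5% CO2; fluorescence 405/460 nm; triamterene-equivalent units.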
A short description of assay [9]: qHTS assay to test for compound auto fluorescence at 590 nm (red) in HEK293 cells (AID 720679). Also: % is scaled to controls: 0 for no effect and ±100 for the full control effect. An outline of the steps: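 Intensity at 540nm excitation and 590nm emission is reported as Rose Bengal sodium-equivalent autofluorescence. Measurements followed overnight exposure (37C, 5% CO2) of HEK293 cells, 2,000 per well, to 23 nL compound.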
A short description of assay [10]: qHTS assay to test for compound auto fluorescence at 535 nm (green) in HEK293 cells (AID 720680). Also: % is scaled to controls: 0 for no effect and ±100 for the full control effect.
Assay [11] is described as follows: qHTS assay to test for compound auto fluorescence at 460 nm (blue) in HEK293 cell free culture (AID 720681). Also: % is scaled to controls: 0 for no effect and ±100 for the full control effect. An outline of the steps: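 Blue fluorescence (Ex 405/Em 460 nm, triamterene-equivalent) was read immediately after pin transfer of compound or DMSO into medium (DMEM, 10% FBS) without cells.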
Assay [12] in a line: qHTS assay to test for compound auto fluorescence at 535 nm (green) in HEK293 cell free culture (AID 720682). Also: % is scaled to controls: 0 for no effect and ±100 for the full control effect. An outline of the steps: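 Each library compound, or DMSO control, is added by pintool to medium alone, comprising DMEM and 10% FBS. Emission at 535 nm following 485 nm excitation is quantified against fluorescein.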
The nature of assay [13]: qHTS assay to test for compound auto fluorescence at 590 nm (red) in HEK293 cell free culture (AID 720683). Also: % is scaled to controls: 0 for no effect and ±100 for the full control effect. An outline of the steps: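 Red-channel autofluorescence of compounds in culture medium (DMEM, 10% FBS), no cells, measured at 540/590 nm. Rose Bengal sodium is the reference fluorophore for equivalence.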
Assay [14] can be described thus: qHTS assay to test for compound auto fluorescence at 590 nm (red) in HepG2 cell free culture (AID 720684). Also: % is scaled to controls: 0 for no effect and ±100 for the full control effect. An outline of the steps:
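Cell-free; medium MEM + 10% FBS; compound or DMSO added by pintool; read Ex 540/Em 590 nm; Rose Bengal sodium as red reference fluorophore.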

A short description of assay [15]: qHTS assay to test for compound auto fluorescence at 460 nm (blue) in HepG2 cell free culture (AID 720685). Also: % is scaled to controls: 0 for no effect and ±100 for the full control effect. Put shortly: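 Cell-free plates of MEM plus 10% FBS received 23 nL compound or DMSO vehicle; blue-channel (405/460 nm) intensity scored against triamterene as reference fluorophore.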
Assay [16] in a line: qHTS assay to test for compound auto fluorescence at 460 nm (blue) in HepG2 cells (AID 720687). Also: % is scaled to controls: 0 for no effect and ±100 for the full control effect. Put shortly: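 Blue-channel autofluorescence (Ex/Em 405/460 nm, triamterene-equivalent) was measured after 1 hr compound exposure at 37 C, 5% CO2. Cells were HepG2, plated overnight at 37 C in MEM plus 10% FBS.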
The target of assay [17] is Glucocorticoid receptor (Homo sapiens) (UniProt P04150). The assay can be described thus: qHTS assay to identify small molecule agonists of the glucocorticoid receptor (GR) signaling pathway (AID 720691; active = well fitted activation curve with a large enough effect in the signal ratio in the repeat runs, not every such curve was filed as active; the % refers to the signal ratio; also: % is scaled to controls: 0 for no effect and ±100 for the full control effect). The conditions noted are these: GR-bla HeLa, beta-lactamase reporter ratio, 18 h; activation: at 62.4 µM (top of the series) unless noted. An outline of the steps: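 Measures GR pathway activation through a GRE-beta-lactamase reporter stably integrated in HeLa cells, with 18 h compound treatment at 37 C and fluorescence detection using a FRET substrate.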

For assay [18] the target is unchanged. The assay can be described thus: qHTS assay to identify small molecule antagonists of the glucocorticoid receptor (GR) signaling pathway (AID 720692; active = well fitted inhibition curve with a large enough effect in the signal ratio in the repeat runs, not every such curve was filed as active; the % refers to the signal ratio; also: % is scaled to controls: 0 for no effect and ±100 for the full control effect). An outline of the steps:
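Tox21 10K library screened in concentration-response for blockade of dexamethasone (5 nM final)-induced GRE-bla reporter activity in HeLa cells; 18 h treatment, fluorescence read.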

Assay [19] in a line: qHTS assay for small molecule disruptors of the mitochondrial membrane potential (AID 720635). Also: potency is read from the fitted curve at half-maximal effect. Put shortly:
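Mitochondrial membrane potential tracked with Mito-MPS dye, red aggregates (ex 540/em 590 nm) against green monomers (ex 490/em 535 nm). Compound treatment 1 hr at 37C, dye 30 min in HepG2.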

Assay [20] in a line: qHTS assay to test for compound auto fluorescence at 535 nm (green) in HepG2 cell free culture (AID 720686). Also: % is scaled to controls: 0 for no effect and ±100 for the full control effect.

Unmarked numbers belong to inactive results. Records with an inconclusive call do not appear. Activity calls are given as the source filed them. Unless noted, calls follow the shape of the dose curve; as a rule, active = well fitted curve in the direction sought with a large enough effect in the repeat runs; inconclusive = weak or mixed curves; inactive = no such curve, though single readings can be large; an effect the other way counts as inactive or inconclusive.

Chain of Glucocorticoid receptor (Homo sapiens) (P04150 whole entry, looked up): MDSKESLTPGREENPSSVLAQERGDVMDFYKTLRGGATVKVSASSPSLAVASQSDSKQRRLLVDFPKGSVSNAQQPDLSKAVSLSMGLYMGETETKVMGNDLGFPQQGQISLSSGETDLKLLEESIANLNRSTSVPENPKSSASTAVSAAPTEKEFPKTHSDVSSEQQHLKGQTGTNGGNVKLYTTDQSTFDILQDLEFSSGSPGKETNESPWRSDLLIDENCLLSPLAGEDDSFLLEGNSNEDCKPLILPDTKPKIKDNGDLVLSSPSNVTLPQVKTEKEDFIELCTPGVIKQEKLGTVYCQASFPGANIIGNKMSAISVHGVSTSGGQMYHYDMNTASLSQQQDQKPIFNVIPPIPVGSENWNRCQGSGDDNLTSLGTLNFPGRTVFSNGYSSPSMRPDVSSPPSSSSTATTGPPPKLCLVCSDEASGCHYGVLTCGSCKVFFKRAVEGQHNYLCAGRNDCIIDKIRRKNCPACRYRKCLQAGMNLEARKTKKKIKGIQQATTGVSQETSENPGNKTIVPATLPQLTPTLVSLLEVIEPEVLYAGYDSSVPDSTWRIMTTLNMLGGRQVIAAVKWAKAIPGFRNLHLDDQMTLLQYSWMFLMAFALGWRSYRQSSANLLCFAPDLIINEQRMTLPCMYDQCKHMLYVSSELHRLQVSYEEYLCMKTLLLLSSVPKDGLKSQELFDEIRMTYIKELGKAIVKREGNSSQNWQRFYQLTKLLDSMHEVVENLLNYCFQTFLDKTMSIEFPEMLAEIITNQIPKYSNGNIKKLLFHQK

Take `O=C(c1ccc(F)cc1)C1CCN(CCn2c(=S)[nH]c3ccccc3c2=O)CC1`: the Potency entry in [1], in [2], in [3], in assay [4], in assay [5] and in assay [6] was “inactive” each time. Moreover, the Potency entry in assay [7], in assay [9], in [13], in assay [14], in [17] and in assay [18] was “inactive” in each case. In addition, the molecule was called inactive in assay [8], in assay [10], in assay [11], in [12], in [15] and in assay [16].

In the case of `CC(C)CC(=O)C1C(=O)c2ccccc2C1=O`, the Potency result in assay [1], in assay [2], in [3], in assay [4], in [6] and in assay [7] was “inactive” in each case. The Potency result in assay [9], in assay [13], in assay [14], in assay [20] and in assay [17] was “inactive” each time. In addition, the Potency in assay [19] was 4.33 µM (active). Also, the molecule was classed as inactive in assay [8], in [10], in [11], in assay [12], in assay [15] and in assay [16].

On to `Clc1ccc(Cn2c(CN3CCCC3)nc3ccccc32)cc1`, for which the Potency result in assay [1], in [2], in assay [3], in assay [4], in assay [5] and in assay [17] was “inactive” in each case. The fluorescence, relative to Rose Bengal in assay [6] was -0.15% [at 18.6 µM]. The fluorescence, % of fluorescein control in assay [7] is 0.097% [at 18.6 µM]; in [20], -0.0084% [at 18.6 µM]. Moreover, in [8], the fluorescence, % of triamterene is 0.123% [at 18.6 µM]. Moreover, the fluorescence, % of fluorescent control in assay [9] was 0.574% [at 18.6 µM]; in assay [11], -0.0089% [at 18.6 µM]; in assay [15], 0.0634% [at 18.6 µM]; in assay [16] it was 0.0474% [at 18.6 µM]. Besides, the fluorescence, % of fluorescein in assay [10] was 0.026% [at 18.6 µM]. The activity change in [12] is -0.0526% [at 18.6 µM]. Besides, the fluorescence, % of Rose Bengal in [14] is -0.0239% [at 18.6 µM].

`Nc1cccc(S(=O)(=O)c2cccc(N)c2)c1`: the Potency result in assay [1], in assay [2], in [3], in assay [4], in assay [5] and in [6] was “inactive” each time. Moreover, the Potency result in assay [7], in [13], in assay [14], in assay [20] and in [17] was “inactive” each time. Moreover, the molecule was classed as inactive in assay [8], in assay [10], in assay [11], in [12], in assay [15] and in assay [16].

Turning to `C#C[C@]1(O)CC[C@H]2[C@@H]3CCc4cc(OC5CCCC5)ccc4[C@H]3CC[C@@]21C`, the Potency entry in assay [1], in assay [2], in assay [3], in assay [4], in [5] and in assay [6] was “inactive” in each case. The Potency entry in [7], in assay [9], in [13], in assay [14] and in assay [20] was “inactive” throughout. Moreover, the outcome in assay [8], in assay [10], in [11], in [12], in [15] and in assay [16] was inactive.

With `Nc1c(CC(=O)O)cccc1C(=O)c1ccc(Br)cc1`, the Potency result in assay [1], in assay [2], in assay [3], in assay [4], in assay [5] and in assay [6] was “inactive” throughout. The Potency entry in [7], in [9], in assay [13] and in assay [14] was “inactive” throughout. Moreover, the call in [8], in assay [10], in assay [11], in assay [12], in assay [15] and in assay [16] was inactive.

Regarding `COC(C)OC`, the Potency result in assay [1], in assay [2], in assay [3], in [4], in [5] and in assay [6] was “inactive” throughout. The Potency result in assay [7], in assay [9], in [13], in assay [14], in [20] and in assay [17] was “inactive” throughout. In addition, in [18], the Potency entry was “inactive”. The result in assay [8], in assay [10], in assay [11], in assay [12] and in [16] was inactive.
